Test results from PubChem BioAssay.
Several values for one entry are separate records, joined by “and”; a condition that tells them apart may be missing. Identical values can stand only once. Activity calls are given as the source filed them.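 How the source made its calls, unless noted: active means inhibition at or above 50% relative to wild type and mutant plate controls; inactive means inhibition below 50%.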

Assays:
[1] = inhibitors of TNFa-induced NFkB p65 translocation, primary screen, imaging, HUVEC, MLSMR starter and 10KST1 sets (AID 438;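 active means inhibition above 20% together with a positive visual image hit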;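 further: compound added about 3h40 before a 20 min TNFalpha stimulation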;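 on inhibition: signal is the nuclear over cytoplasmic p65 intensity ratio per well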); details: HUVEC TNFa-induced p65 nuclear translocation; cell count: measured here: nuclei count (cytotoxicity indicator), at 2.08 µM; inhibition: at 2 µM, stronger effect = higher value, 0% TNFa-plus-vehicle, 100% no-TNFa wells
[2] = reduction of polyQ htt aggregates in cells – imaging, exon1htt(103Q)mCFP cells, high-content imaging, primary screen (AID 483;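 active means visual image review flags a hit and inhibition of aggregation exceeds 20%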;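 further: compound exposure lasted 3 days before fixation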;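 on nuclei count: percent of the per-plate median nuclei count of sample wells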); details: exon1htt(103Q)mCFP cell line, aggregate imaging, at 2 µM; inhibition of aggregation: stronger effect = higher value; nuclei count: measured here: cell count, toxicity
[3] = endothelial E-selectin expression blockers – imaging, HUVEC, immunofluorescence, MLSMR starter and 10KST1 sets, primary screen (AID 487;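 active means visually confirmed hit in the image check and inhibition above 20%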;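 on inhibition: signal is fraction of cell area covered by stained E-selectin grains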;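 on nuclei count: 100% = median nuclei count of all wells on the same plate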); details: HUVEC TNFalpha-induced E-selectin immunofluorescence imaging, at 2 µM; inhibition: stronger effect = higher value; nuclei count: measured here: cell number, toxicity
[4] = Primary imaging screen for DUSP6 inhibitors that restore phospho-Erk in transfected HeLa cells, chemical complementation (AID 609;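 active means compounds giving at least 50% inhibition in the cell-based MKP-3 phosphatase rescue imaging test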;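 on inhibition: phospho-Erk level distribution per well compared with pooled transfected vehicle control wells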); details: HeLa MKP-3 transfected, phospho-Erk imaging KS statistic, at 10 µM, cells stimulated with TPA for 15 min
[5] = molecular target: Dual specificity protein phosphatase 6 (Homo sapiens) (UniProt Q16828); experiment: as above; details: HeLa MKP-3 transfected, phospho-Erk imaging KS statistic; at 10 µM; stronger effect = higher value; cells stimulated with TPA for 15 min
Chain of Dual specificity protein phosphatase 6 (Homo sapiens) (Q16828 whole entry, looked up): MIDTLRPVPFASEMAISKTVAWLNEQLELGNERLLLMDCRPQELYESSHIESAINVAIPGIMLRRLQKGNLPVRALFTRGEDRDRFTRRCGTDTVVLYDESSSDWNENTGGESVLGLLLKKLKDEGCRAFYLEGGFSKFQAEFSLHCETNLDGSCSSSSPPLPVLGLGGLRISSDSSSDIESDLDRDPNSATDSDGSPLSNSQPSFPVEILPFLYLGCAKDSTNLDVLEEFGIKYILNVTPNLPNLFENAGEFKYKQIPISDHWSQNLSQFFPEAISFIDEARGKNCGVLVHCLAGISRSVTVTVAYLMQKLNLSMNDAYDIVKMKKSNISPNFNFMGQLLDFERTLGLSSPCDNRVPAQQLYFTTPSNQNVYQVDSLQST

[6] = molecular target: Voltage-gated potassium channel subunit beta-2 (Rattus norvegicus) (UniProt P62483); experiment: inhibitors of rat Kvbeta2 reductase activity – biochemical, NADPH fluorescence, primary screen (AID 622;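 active means fluorescence slope higher than the sample average by over 3 SD, cut at about -0.22 in these data, passing the limit was not always enough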;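 further: slope of raw intensity against log time taken from 70 to 1610 s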); details: recombinant KvBeta, 4-cyanobenzaldehyde reduction, at 10 µM, stronger effect = higher value
Chain of Voltage-gated potassium channel subunit beta-2 (Rattus norvegicus) (P62483 whole entry, looked up): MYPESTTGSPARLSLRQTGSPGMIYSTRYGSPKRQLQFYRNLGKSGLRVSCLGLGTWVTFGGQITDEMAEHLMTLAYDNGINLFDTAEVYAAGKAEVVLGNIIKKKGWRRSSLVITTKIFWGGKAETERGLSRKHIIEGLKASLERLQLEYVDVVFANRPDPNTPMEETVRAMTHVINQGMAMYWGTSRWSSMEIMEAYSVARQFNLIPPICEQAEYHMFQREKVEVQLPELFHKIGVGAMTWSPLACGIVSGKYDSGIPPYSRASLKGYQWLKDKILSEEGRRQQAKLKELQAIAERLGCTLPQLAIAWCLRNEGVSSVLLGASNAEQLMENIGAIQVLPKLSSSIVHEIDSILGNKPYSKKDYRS

[7] = molecular target: Voltage-gated potassium channel subunit beta-2 (Rattus norvegicus) (UniProt P62483); experiment: enhancers of rat Kvbeta2 NADPH turnover – biochemical, NADPH fluorescence, primary screen (AID 623;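 active means NADPH fluorescence slope more negative than the mean of all samples by about 3 SD, 99.7% confidence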;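 further: fluorescence intensity change per second fitted from 20 to 320 s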); details: Recombinant KvBeta, NADPH fluorescence decrease slope, 10 min; at 10 µM; stronger effect = lower value
[8] = molecular target: Alpha-2C adrenergic receptor (Homo sapiens) (UniProt P18825); experiment: compounds altering alpha2C-coupled GIRK flux – cell-based, HEK293 alpha2C/GIRK1/2, thallium flux, primary screen (AID 624;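 active means fluorescence slope after compound addition differing from the mean of all screened samples at 99.7% confidence, in either direction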;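 further: slope of fluorescence ratio to pre-addition baseline per second over 15 to 24 s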); details: thallium flux BTC fluorescence, at 10 µM, actives lie on both sides
Chain of Alpha-2C adrenergic receptor (Homo sapiens) (P18825 whole entry, looked up): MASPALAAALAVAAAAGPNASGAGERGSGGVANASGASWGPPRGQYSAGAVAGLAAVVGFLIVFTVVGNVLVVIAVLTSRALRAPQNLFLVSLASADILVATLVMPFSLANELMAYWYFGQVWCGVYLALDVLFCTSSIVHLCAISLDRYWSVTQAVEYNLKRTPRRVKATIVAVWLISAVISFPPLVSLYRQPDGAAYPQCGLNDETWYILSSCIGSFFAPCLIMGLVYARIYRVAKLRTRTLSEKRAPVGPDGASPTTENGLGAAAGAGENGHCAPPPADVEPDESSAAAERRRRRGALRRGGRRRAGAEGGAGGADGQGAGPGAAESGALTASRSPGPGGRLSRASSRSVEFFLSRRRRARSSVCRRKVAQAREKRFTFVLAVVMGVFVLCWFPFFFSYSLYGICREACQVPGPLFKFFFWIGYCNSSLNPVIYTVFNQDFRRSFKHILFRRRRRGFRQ

[9] = inhibitors of larval lipid processing in zebrafish, primary screen, whole organism, PED6 fluorescence, gall bladder and intestine (AID 686;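 active means a full or partial loss of lipid-probe fluorescence in the fish gall bladder, intestine or both, judged by eye; inactive means no fluorescence loss, or compound toxic to the fish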;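 further: larvae 5 to 7 days old with five fish per well; signal comes from phospholipase A2 cleavage of quenched PED6 carried via bile; overnight exposure to compound and PED6 before scoring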); details: Zebrafish larvae PED6 lipid processing, fluorescence scoring; screened at 20 µM (by protocol)
[10] = loss of swimming-algae plug formation – whole organism, Chlamydomonas reinhardtii, WT vs cilia-less mutant, absorbance, 96-well, primary screen (AID 463189); details: Chlamydomonas reinhardtii gravitaxis, OD600 absorbance, 2 days; at 10 µM; stronger effect = higher value;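 further: 0% = wild type cc124 cells in DMSO and 100% = ciliumless bld1 mutant cells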
[11] = blockers of RIG-like receptor reporter activation – cell-based, Sendai virus stimulus, luciferase, 10K MLSCN set, TLR/RLR signaling modifier project, primary screen (AID 602276;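 active means inhibition at or above 50% at 10 µM; inactive means inhibition below 50%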;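 further: firefly luciferase from ISG56 promoter only with Renilla not read in this screen; 0% = Sendai virus plus DMSO and 100% = medium plus DMSO without virus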); details: HEK293 RL24 IRF3 luciferase reporter, at 10 µM, stronger effect = higher value
[12] = TLR3 IRF3 reporter activation blockers – cell-based, poly I:C stimulus, luciferase, 10K MLSCN set, primary screen (AID 602277;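 active means inhibition of the reporter signal at or above 50%; inactive means inhibition below 50%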); details: HEK293-TLR3 RL24 IRF3 luciferase reporter, at 10 µM, stronger effect = higher value
[13] = measured here: cell density z-score
[14] = measured here: nuclear c-Myc green intensity z-score
[15] = measured here: nuclear pErk red intensity z-score, stronger effect = higher value

SMILES	cell count [1]	inhibition [1]	inhibition of aggregation [2]	nuclei count [2] [%]	inhibition [3]	nuclei count [3] [%]	z-score [4, 13]	z-score [4, 14]	z-score [4, 15]	inhibition [5]	fluorescence slope [6]	NADPH fluorescence slope [7]	slope [8]	outcome [9]	inhibition [10]	inhibition [11]	inhibition [12]
O=C(NO)c1ccccc1O	594	1.9% (inactive)	-2.3% (inactive)	103	-35.8% (inactive)	102	-0.325	-0.0884	-1.2	5.79% (inactive)	-0.458 (inactive)	-2.4e-05 (inactive)	0.00615 (inactive)	inactive	-11.3% (inactive)	5.89% (inactive)	19.5% (inactive)
CCCCC1C(=O)N(c2ccccc2)N(c2ccccc2)C1=O	638	4.6% (inactive)	-5.9% (inactive)	96.9	-26.6% (inactive)	109	1.68	-0.325	-0.291	8% (inactive)	-0.483 (inactive)	-4.2e-05 (inactive)	0.00446 (inactive)	inactive	5.13% (inactive) and -8.61% (inactive)	19.9% (inactive)	41.2% (inactive)
Cc1c(/C(O)=C2/C(=O)C(=O)N(CCN3CCOCC3)C2c2cccnc2)cnn1-c1ccccc1 (stereo not given)	509	4.8% (inactive)	1.3% (inactive)	102	-26.8% (inactive)	107	0.15	-0.278	-0.0426	1.6e-07% (inactive)	-0.602 (inactive)	-1.5e-05 (inactive)	0.00432 (inactive)	inactive	23.9% (inactive)	-12% (inactive)	-9.27% (inactive)
COc1ccc(OC)c(C2=Nn3c(nnc3C3CCCCC3)SC2)c1	580	-3.9% (inactive)	18.9% (inactive)	77.4	-38.3% (inactive)	118	-0.0238	2.3	-0.394	2.92% (inactive)	-0.431 (inactive)	-0.000148 (inactive)	0.00512 (inactive)	inactive	25.7% (inactive)	5.58% (inactive)	19.6% (inactive)
O=C(O)CC1SC(=Nc2cccc(C(F)(F)F)c2)NC1=O (stereo not given)	447	-2.2% (inactive)	3.4% (inactive)	95.3	-42.6% (inactive)	105	-0.141	1.56	0.654	3.42% (inactive)	-0.448 (inactive)	1.4e-05 (inactive)	0.0048 (inactive)	inactive	34.2% (inactive)	19.6% (inactive)	19.9% (inactive)
Cc1onc(-c2ccccc2)c1C(=O)N[C@@H]1C(=O)N2[C@@H]1SC(C)(C)[C@@H]2C(=O)O	638	-3.4% (inactive)	-5% (inactive)	102	-91.9% (inactive)	126	-0.0512	-0.454	0.656	25.1% (inactive)	-0.532 (inactive)	-4.6e-05 (inactive)	0.00473 (inactive)	inactive	-11.8% (inactive)	-2.42% (inactive)	27.7% (inactive)
CNCCCC1c2ccccc2C=Cc2ccccc21	583	-3.3% (inactive)	10.3% (inactive)	79.5	-90.5% (inactive)	120	0.8	0.418	3.14	-11.9% (inactive)	-0.496 (inactive)	-5.9e-05 (inactive)	0.00425 (inactive)	inactive	7.66% (inactive) and 11.9% (inactive)	18.5% (inactive)	41.3% (inactive)
O=C(NC1(C(F)(F)F)C(=O)Nc2c1c(=O)[nH]c(=O)n2Cc1ccco1)C1CCCCC1 (stereo not given)	463	4.1% (inactive)	-6.3% (inactive)	116	-64.3% (inactive)	112	-1.32	1.09	0.0354	3.5% (inactive)	-0.49 (inactive)	1.3e-05 (inactive)	0.00536 (inactive)	inactive	30.9% (inactive)	12.9% (inactive)	19.7% (inactive)
O=C1CC(c2ccccc2)NC(=O)N1 (stereo not given)	692	-11.2% (inactive)	15.5% (inactive)	100	23% (inactive)	127	-1.04	-0.999	0.572	9.39% (inactive)	-0.454 (inactive)	-0.000279 (inactive)	0.0044 (inactive)	inactive	-8.12% (inactive)	11% (inactive)	23.5% (inactive)
NC(Cc1ccc(Oc2ccc(O)cc2)cc1)C(=O)O (stereo not given)	563	-6.8% (inactive)	-8.1% (inactive)	103	-19.7% (inactive)	103	-0.271	-1.56	-0.79	3.45% (inactive)	-0.495 (inactive)	-5.7e-05 (inactive)	0.00414 (inactive)	inactive	-4.82% (inactive)	11.4% (inactive)	24.4% (inactive)
